# Screens from PubChem BioAssay.
# CHX counter: Cycloheximide Counterscreen for Small Molecule Inhibitors of Shiga Toxin; cell reporter, cycloheximide protein synthesis inhibition counterscreen; max response, %; 300,000 tested, 12% active; AID 2314, 2010; in the data active = max response mostly above about 13%, no sharp cut-off; inactive = mostly below about 14%; also: read at 38.3 µM for the half of the compounds with a filed dose; 0% is about no effect
# Pf growth 48h: Primary qHTS for delayed death inhibitors of the malarial parasite plastid, 48 hour incubation; P. falciparum luciferase growth in erythrocytes, 48 h; 310,000 tested, 5.9% active; Potency, µM (highest dose often 28.7 µM), without a hit: top-dose activity change, negative = inhibition, hits mostly inhibitors; also: potency is read from the fitted curve at half-maximal effect; % is scaled to controls: 0 for no effect and ±100 for the full control effect
#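 In quantitative HTS format, infected erythrocytes bearing luciferase-reporter parasites were treated for a single generation at 37 C. Luminescence after adding detection reagent served as the growth measure.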
# Pf growth 96h: Primary qHTS for delayed death inhibitors of the malarial parasite plastid, 96 hour incubation. Potency, µM (highest dose often 28.7 µM), for the others: at the highest dose activity change, negative = inhibition, actives largely listed as inhibitors. 320,000 tested, 6.9% active. P. falciparum luciferase reporter growth, 96 h. AID 504834, 2011; also: potency is read from the fitted curve at half-maximal effect; % is scaled to controls: 0 for no effect and ±100 for the full control effect
#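 Compounds incubated with erythrocytes infected by luciferase-expressing P. falciparum (2% hematocrit, 0.05% parasitemia final) for 96 hours, 37 C in 5% CO2. Growth inhibition scored as decreased luciferase luminescence.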
# NS1 function inh: qHTS Assay for Inhibitors of Influenza NS1 Protein Function; AID 2326, 2010; Potency, µM (series often up to 46.1 µM), for inactives: top-dose activity, positive = more growth; 270,000 tested, 0.4% active; calls by dose curve; also: potency is read from the fitted curve at half-maximal effect; actives are rising curves; nearly all actives have a fitted effect of over 50% in size
#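 Read-out: OD600 growth recovery of NS1-expressing budding yeast. Cells grown overnight at 30C in -URA glucose medium, washed, resuspended and diluted 1:100 in 2% galactose assay medium, pH 6.0. Same strain lacking NS1 served as positive control.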
# Shiga inhibitor: A qHTS for Small Molecule Inhibitors of Shiga Toxin; 290,000 tested, 9.2% active; inhibition, % at 38.7 µM; Vero cells, Shiga toxin protein synthesis inhibition reporter; in the data active = inhibition mostly above about 28%, no sharp cut-off; inactive = mostly below about 43%; also: 0% is about no effect
# FBPA Giardia inh: qHTS Assay for Inhibitors of Fructose-1,6-bisphosphate Aldolase from Giardia Lamblia; A8B2U2; purified Giardia FBPA; Potency, µM (doses to about 59.6 µM), for inactives: at the top dose activity, negative = inhibition, hits mostly inhibitors; 290,000 tested, 0.71% active; AID 2451, 2010; also: potency is read from the fitted curve at half-maximal effect; % is scaled to controls: 0 for no effect and ±100 for the full control effect; nearly all actives have a fitted effect of over 55% in size
# Target sequence (A8B2U2 whole entry, looked up): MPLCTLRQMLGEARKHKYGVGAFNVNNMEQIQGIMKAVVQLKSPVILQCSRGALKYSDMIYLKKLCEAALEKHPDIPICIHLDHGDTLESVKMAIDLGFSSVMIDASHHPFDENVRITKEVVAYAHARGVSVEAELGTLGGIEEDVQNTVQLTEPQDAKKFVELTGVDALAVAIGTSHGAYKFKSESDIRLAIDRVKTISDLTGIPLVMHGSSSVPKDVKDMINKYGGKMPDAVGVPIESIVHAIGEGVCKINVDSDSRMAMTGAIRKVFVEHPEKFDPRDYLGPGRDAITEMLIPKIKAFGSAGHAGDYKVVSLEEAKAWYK
#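 Giardia FBPA (40 nM reagent) was preincubated 10 min at RT with compound (up to 57.5 uM final), then substrate plus GAPDH/TPI/NAD/arsenate coupling system with diaphorase/resazurin was added; resorufin fluorescence (525/598 nm) was read after 20 min.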
# Active calls of the source: *; u = inconclusive; x = no result shown; [ ] = another dose, or the depositor's remark. Shown are actives, neighbours in structure and some others; about 21% of the full set was active somewhere. Unless noted, calls follow the shape of the dose curve; as a rule, active = well fitted curve in the direction sought with a large enough effect; inconclusive = small, poorly fitted or top-dose-only effect, or another doubt; inactive = no such curve, though single readings can be large; an effect the other way counts as inactive or inconclusive.
SMILES,CHX counter,Pf growth 48h,Pf growth 96h,NS1 function inh,Shiga inhibitor,FBPA Giardia inh
CCCCN1C(=O)C(=O)N(CC(=O)c2ccc3c(c2)OCO3)C1=O,x,8.3%,11.4%,x,x,x
CSc1ccc(CN2CCCN(C)CC2)cc1,0.5,37.2%,0.0%,-4.2%,-4.3,u
CCC(=O)NNC(=O)CCC(=O)Nc1ccccc1,1.1,17.0%,42.7%,7.4%,-15.8,x
O=C(NCc1ccco1)C12CC3CC(CC(C3)C1)C2,-3.7,u,33.3%,3.7%,-3.3,-2.2%
COc1ccc(OC)c(-n2c(SCC(C)=O)nnc2-c2cccc(S(=O)(=O)N(C)C)c2)c1,0.9,x,11.7µM*,-8.0%,-5.5,2.4%
CC(C)(C)c1ccc(CSc2nc(N)cc(=O)[nH]2)cc1,38.6*,41.0%,47.7%,-4.8%,41.4*,-0.3%
CCOc1ccccc1/C=C(\C#N)C(N)=O,x,x,x,2.8%,x,x
Cc1cccc(-c2cc3nc(C)cc(N4CC(C)CC(C)C4)n3n2)c1 (centres undefined),5.5,20.6%,17.3%,18.4%,5.7,-5.9%
Cc1sc2ncnc(N/N=C/c3ccccc3O)c2c1C,35.9*,2.94µM*,6.2%,-47.5%,33.5*,u
Cc1cccc(-c2nnc(NC(=O)c3ccc(N4C(=O)CCC4=O)cc3)s2)c1,-3.4,u,4.65µM*,9.1%,-12.6,3.5%
Cc1ccc(-n2nnnc2SCC(=O)c2c(N)n(C3CC3)c(=O)[nH]c2=O)c(C)c1,x,10.4µM*,5.86µM*,x,x,x
CN1CCN(c2ncc3nc(-c4ccc(Cl)cc4)c(=O)n(C4CC4)c3n2)CC1,x,x,x,x,x,-3.2%
COc1cc(NC(=O)c2ccccc2-c2ccccc2)cc(OC)c1,-4.8,20.0%,-5.5%,-24.1%,-10.6,-2.2%
CCC1=C2CC[C@H]3C(=O)NC(=O)[C@H]3[C@H]2[C@@]2(C)C(=NCCOC)OC(=O)N2C1=O,x,x,x,x,x,2.7%
COc1ccc(CN2CCCC(CO)(Cc3cccc(Cl)c3)C2)cc1OC (centres undefined),-2.1,-19.0%,u,6.6%,-8.0,14.6%
O=C(Nc1cccc(C(=O)Nc2cccc(Br)c2)c1)c1ccccc1,11.7,u,u,-0.7%,20.5,-1.4%
CCOC(=O)N1CCC(NC(=O)c2ccc3c(c2)N(C)CCS3)CC1,7.8,11.7µM*,u,-1.9%,-4.7,-6.7%
CCOc1cccc2cc(C(=O)NCCC3=CCCCC3)c(=O)oc12,12.6,10.8%,2.4%,5.1%,24.8,-3.6%
O=C(NC1CC2CCC(C1)N2Cc1ccccc1)c1ccccc1Br (centres undefined),-0.6,14.0%,26.9%,-7.6%,-12.4,2.2%
CC1CCC(O)C/C1=C\C=C1/CCCC2(C)C1CCC2C(C)/C=C/C(C)C(C)C (centres undefined),13.3,-5.8%,-24.6%,x,3.9,3.1%
CCCCn1c(N)c(N(CCOC)C(=O)c2cc(Cl)nc3ccccc23)c(=O)[nH]c1=O,x,-8.9%,u,x,x,x
CCOC(=O)c1ccc(Nc2ncccc2[N+](=O)[O-])cc1,34.9*,252.9%,0.586µM*,-0.1%,62.1*,-1.0%
O=C(NC1=NCCS1)c1ccc(Cl)c(Cl)c1,47.5*,181.9%,-0.5%,2.0%,67.9*,3.0%
Cc1ccc(NC(=[OH+])c2cc3ccccc3cc2O)c(C)c1.Cc1ccc(NC(=[OH+])c2cc3ccccc3cc2O)c(C)c1.[Ni],x,x,x,0.0%,x,x
CCCN(CC(=O)Nc1ccccc1C)C(=O)/C=C/c1cccs1,0.9,16.8%,30.6%,7.6%,-4.4,3.1%
SMILES,CHX counter,Pf growth 48h,Pf growth 96h,NS1 function inh,Shiga inhibitor,FBPA Giardia inh
Cc1ccn2cc(-c3ccc(S(=O)(=O)N4CCOCC4)cc3)nc2c1,48.1*,31.6%,20.0%,u,46.8,-0.7%
COc1cc(CN(C)c2ncnc3sccc23)ccc1OC(F)F,6.2,u,13.1µM*,-8.5%,-2.8,x
O=C(CNC(=O)Cc1ccccc1)NCc1cccs1,x,1.3%,56.5%,x,x,x
Cc1ccccc1OCc1csc(N)n1,15.9*,45.2%,43.2%,6.9%,32.9,-5.5%
COc1ccc(S(=O)(=O)N(C)C)cc1NC(=O)CSc1nnc(-c2cccnc2)o1,-0.5,9.9%,1.7%,x,-10.4,0.4%
Cc1ccccc1C(=O)N1CCN(c2ccc([N+](=O)[O-])c(NCc3ccco3)c2)CC1,-1.4,13.1µM*,u,11.3%,2.9,-22.7%
O=C(N/N=C/c1ccncc1)c1cccs1,52.3*,x,u,-11.1%,90.7*,2.0%
Oc1ccc([C@H](O)C2CCCCN2)cc1O (some centres undefined),x,x,x,0.0%,x,x
O=C(C1COc2ccccc2O1)N1CCN(Cc2ccc(Br)cc2F)CC1 (centres undefined),-3.9,17.7%,-11.4%,-38.6%,-15.5,4.9%
CC(=Nc1ccccc1)C1=C(O)CCCC1=O,-5.4,2.4%,11.7µM*,3.5%,-1.8,2.4%
N/C(=N\OC(=O)c1cccc(Cl)c1)c1ccccn1,42.1*,-13.5%,-89.0%,-53.2%,45.9,-1.4%
N#CC[n+]1cc(-c2ccc(Cl)cc2)n2c1CCC2,-2.8,u,-8.2%,10.0%,-9.5,-7.3%
Cc1ccc(CNC(=O)NC2CCCCC2)cc1,16.0*,x,-19.0%,0.0%,55.5*,3.9%
Cn1c2ccccc2c(=O)c2ccc(C#Cc3ccccn3)cc21,2.0,u,10.4µM*,6.0%,10.4,-2.0%
